Here are results for 60 compounds from PubChem BioAssay AID2130 (The Scripps Research Institute Molecular Screening Center, 2009).

In general, inhibition refers to the relative decrease from the control value, in per cent.

Among all 320,000 compounds or so, about 1,700 (0.53%) were called active. Shown is part of a subset that was picked to be rich in actives. A number with no mark means an inactive call.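 The calls were made as follows: active = inhibition above the campaign mean of all compounds plus 3 SD (cut at about 26% in these data); inactive = the rest.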

Chain of Protein phosphatase methylesterase 1 (Homo sapiens) (Q9Y570 whole entry, looked up): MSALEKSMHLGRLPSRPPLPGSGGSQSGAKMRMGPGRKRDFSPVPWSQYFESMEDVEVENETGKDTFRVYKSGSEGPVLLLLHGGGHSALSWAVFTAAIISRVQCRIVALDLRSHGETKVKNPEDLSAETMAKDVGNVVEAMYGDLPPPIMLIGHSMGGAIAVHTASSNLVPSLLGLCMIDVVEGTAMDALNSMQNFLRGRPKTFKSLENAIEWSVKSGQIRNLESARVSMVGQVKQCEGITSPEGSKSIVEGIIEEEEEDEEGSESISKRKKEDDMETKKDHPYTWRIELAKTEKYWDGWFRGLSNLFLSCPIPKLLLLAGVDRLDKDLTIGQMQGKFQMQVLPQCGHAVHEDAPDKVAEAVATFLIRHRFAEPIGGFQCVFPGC

The assay has as its target Protein phosphatase methylesterase 1 (Homo sapiens) (UniProt Q9Y570). Kind of assay: PME-1 inhibitors via competitive probe labeling, primary screen, biochemical, fluorescence polarization, FP-Rh probe, HTS (AID 2130).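 Also: competitive labeling of PME-1 active site by serine hydrolase directed probe; 0% = PME-1 with DMSO and 100% = wells lacking PME-1 enzyme; inhibitors block probe labeling so polarization falls and inhibition rises.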 The conditions noted are these: recombinant PME-1, FP-Rh probe fluorescence polarization; at 5.9 µM; stronger effect = higher value. A general note: In fluorescence polarisation assays a small probe gives low polarisation when free and higher when bound to something large.
As for `Oc1ccc(C2Nc3cccc4cccc(c34)N2)cc1`, the inhibition is 53.6% (active).

With `COC(=O)CSc1nc2c(c(C3CC=CCC3)c1C#N)CCC2` (stereo not given), the inhibition is -1.86%.

Regarding `CC(=O)Nc1nc(C)c(-c2csc(Nc3ccc(S(N)(=O)=O)cc3)n2)s1`, the inhibition is -2.64%.

In the case of `Oc1ccc(/C=N/Nc2nc(-c3ccccc3F)nc3ccccc23)c(O)c1`, the inhibition was 55% (active).

For `CCOC(=O)Cc1c(C)nc2c(C#N)c(C)nn2c1C`, the inhibition is -0.83%.

`CCc1ccc(C(=O)CSc2nnc(C)c(=O)[nH]2)cc1`: the inhibition is -6.05%.

On to `COCCOC(=O)c1sc(=S)n(CCOC)c1N`, for which the inhibition is 35% (active).

On to `O=C(NCc1cccs1)C1CCN(S(=O)(=O)c2ccc3c(c2)OCCO3)CC1`, for which the inhibition was 10.8%.

In the case of `CC(=O)N/C(=C/c1ccc(Cl)cc1)C(=O)NCCc1c[nH]c2ccccc12`, the inhibition was 1.47%.

`Nc1c(N(Cc2ccco2)C(=O)c2cccc(F)c2)c(=O)[nH]c(=O)n1Cc1ccccc1`: the inhibition is 3.17%.

Take `Cc1nc2ccccc2nc1N/N=C/c1ccc(O)cc1O`: the inhibition is 36.9% (active).

On to `COc1cccc(CNC(=O)CN2C(=O)NC(Cc3ccccc3)(c3ccccc3)C2=O)c1` (stereo not given), for which the inhibition was -2.37%.

On to `Cc1occc1C(=O)NC1CCCN(Cc2ccc(CC(C)C)cc2)C1` (stereo not given), for which the inhibition is 5.69%.

For `COc1ccc(/C=N/Nc2ncnc3sc4c(c23)CCCC4)cc1O`, the inhibition is 29.7% (active).

Take `CC(=O)N1CCc2c(sc(NC(=O)CCS(=O)(=O)c3ccccc3)c2C#N)C1`: the inhibition was -1.35%.

With `CCNC(=S)N(CCN(CC)CC)Cc1cc2cc3c(cc2[nH]c1=O)OCO3`, the inhibition is -3.38%.

Turning to `CCOC(=O)c1c(C)[nH]c(C2=NNC(=NC(C)COC)SC2)c1C` (stereo not given), the inhibition was -7.22%.

For the compound `CC(=O)c1ccc(OCC(O)CN2CCN(S(=O)(=O)c3cccc(Br)c3)CC2)cc1` (stereo not given), the inhibition is 7.43%.

As to `COc1ccc(CCNC(=O)/C(C#N)=C2\N=C(NC(=O)c3cccs3)c3ccccc32)cc1`, the inhibition was 28.2% (active).

`O=C(CNCc1cccs1)Nc1cc(S(=O)(=O)N2CCCC2)ccc1Cl`: the inhibition was 22%.

Turning to `CCCCN(CCCC)CCNC(=O)CN1C(=O)COc2ccc(S(=O)(=O)N3CCOCC3)cc21`, the inhibition was -2.01%.

Turning to `Cc1[nH]c2c(C(=O)N3CCCC(CCC(=O)NCc4ccccc4F)C3)cccc2c1C` (stereo not given), the inhibition was 28.6% (active).

Consider `Cc1ccc(NC(=O)N2CCC(c3nc4c(nnn4Cc4c(F)cccc4Cl)c(=O)[nH]3)CC2)cc1`, for which the inhibition is 4.6%.

As for `COc1ccc(NC(=O)[C@H](NC(=O)[C@@H]2Cc3ccccc3CN2)c2ccccc2)cc1`, the inhibition is -3.82%.

In the case of `COc1cc(/C=N/NC(=O)c2ccc(N3CCCC3=O)cc2)ccc1O`, the inhibition is 5.91%.

For the compound `CC(=O)N1CC[n+]2c(-c3ccc([N+](=O)[O-])cc3)csc21`, the inhibition is -1.65%.

`O=C(N/N=C/c1cccnc1)c1cc2ccccc2cc1O`: the inhibition was 12.5%.

As to `CC1C(c2ccccc2)=[N+]([O-])C2(CCCC2)N1O` (stereo not given), the inhibition was -10.2%.

In the case of `COc1ccc(Nc2nc(-c3cccnc3)nc3ccccc23)cn1`, the inhibition is 0.55%.

Regarding `O=c1[nH]cnc(O)c1C(c1ccc(F)cc1)c1c(O)nc[nH]c1=O`, the inhibition is -2.73%.

For the compound `O=C(C(=O)N1CCc2ccccc2C1)c1c[nH]c2ccccc12`, the inhibition was -0.44%.

Turning to `COc1cnn(-c2ccc([N+](=O)[O-])cc2)c(=O)c1Cl`, the inhibition is -4.7%.

With `COc1ccnc(Oc2ccccc2)c1-c1ncn[nH]1`, the inhibition was 3.26%.

As to `Cc1nc(N=C(N)N)nc2c(C)cccc12`, the inhibition is -4.31%.

Turning to `CC(C)(C)C(=O)N(Cc1ccccc1)c1ccccn1`, the inhibition is -3.74%.

In the case of `CCc1ccc(NC(=O)CN2C(=O)COc3ccc(S(=O)(=O)N4CCCC4)cc32)cc1`, the inhibition is -0.43%.

With `CCOc1ccc2nc(Nc3nc4ccc(NC(C)=O)cc4s3)sc2c1`, the inhibition was 50.7% (active).

For `Cc1nc(NC(=O)c2cccc(Cl)c2)sc1-c1csc(Nc2cccc(Cl)c2)n1`, the inhibition is 32.1% (active).

As to `Cc1ccccc1CC1(CO)CCCN(Cc2ccc3c(c2)OCCO3)C1` (stereo not given), the inhibition was 3.22%.

Regarding `Cc1cccc(COc2ccccc2/C=N/Nc2ccc([N+](=O)[O-])cc2)c1`, the inhibition was 11.9%.

As to `O=C(CCn1nnc2ccccc21)OCC(=O)c1ccc([N+](=O)[O-])cc1`, the inhibition was -1.86%.

Consider `Cc1ccc(N(Cc2ccc(C(=O)Nc3ccccc3C(=O)NCc3ccco3)cc2)S(C)(=O)=O)cc1C`, for which the inhibition is -28.2%.

For the compound `C/C=C/C(=O)Nc1ccc(N2CCN(c3ccc(C(F)(F)F)cn3)CC2)nc1`, the inhibition is -7.12%.

For the compound `O=C(O)c1ccccc1N=N/C(=N/Nc1cc(S(=O)(=O)O)ccc1O)c1ccccc1`, the inhibition is 13.7%.

Consider `CC[N+](C)(CC)CCC[n+]1c(-c2ccccc2)c2cc(N)ccc2c2ccc(N)cc21`, for which the inhibition is 54.4% (active).

For `CCOC(=O)C1(Cc2ccccc2C(F)(F)F)CCN(C(=O)c2cc(C)n(C)n2)CC1`, the inhibition was -3.56%.

Turning to `CC(=O)NC1=NN(C(C)=O)C(C)(c2ccc(Cl)s2)S1` (stereo not given), the inhibition was -1.89%.

In the case of `COc1ccc(NC(=O)CCCNC(=O)Cn2cnc3sc4c(c3c2=O)CCCC4)cc1OC`, the inhibition is 3.69%.

On to `C=CCCC(=O)Nc1nc(C)c(-c2csc(Nc3ccc(Cl)cc3)n2)s1`, for which the inhibition was 28.8% (active).

In the case of `O=c1[nH]c2cccnc2n1-c1ccc([N+](=O)[O-])cc1`, the inhibition was 5.31%.

`CCC(C(=O)NC1CCCC1)N(C(=O)Cn1nnc(-c2ccc(C)o2)n1)c1ccc(OC)c(OC)c1` (stereo not given): the inhibition was 2.08%.

Turning to `O=C(NCCc1c[nH]c2ccccc12)c1cccc(Br)c1`, the inhibition is 4.14%.

As for `O=C(NCc1ccc(Cl)cc1)C1CCN(S(=O)(=O)c2cccs2)CC1`, the inhibition is 11.3%.

As for `CCc1nnc(NC(=O)c2cccc(S(=O)(=O)N(C)c3ccc(OC)cc3)c2)s1`, the inhibition was -0.95%.

With `Cc1ccc(-n2c(SCC(=O)N3CCC(C(=O)O)CC3)nc3ccccc3c2=O)cc1C`, the inhibition is 5.62%.

`O=S1(=O)CCOC[C@H](CC2CCCCC2)N1Cc1ccc(F)cc1`: the inhibition is 1.92%.

Take `O=S(=O)(c1cnccc1N1CCN(/N=C/c2ccc(Br)cc2)CC1)N1CCCCC1`: the inhibition was 1.2%.

In the case of `Clc1ccc(-c2cc(COc3ccccc3)no2)cc1Cl`, the inhibition was -8.92%.

For `CCOC(=O)c1c(C)oc2ccc(OCC(=O)N(CC)CC)cc12`, the inhibition is -5.01%.

On to `COc1cccc(/C=N/Nc2cc(C)nc(-c3ccccc3O)n2)c1O`, for which the inhibition was 23.9%.
